Shiga toxin inh: blocks Shiga toxin action in Vero cells | Vero cells, Shiga toxin protein synthesis inhibition reporter | inhibition, % at 38.7 µM | 290,000 compounds, 9.2% hits | AID 2315; in the data active = inhibition mostly above about 28%, no sharp cut-off; inactive = mostly below about 43%
HCMV antiviral: blocks human cytomegalovirus replication | activity change, negative = inhibition, % at 57.5 µM | 410,000 compounds, 4.5% hits | HFF cells, HCMV-luciferase reporter, 72 h; active compounds read low; in the data active = activity change below about -60%; inconclusive = no clear call, values can overlap the other calls; inactive = above about -39%
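Luciferase read-out from HCMV-luciferase-infected HFFs (MOI 1 PFU/cell) 72 h post infection at 37C; compounds added after 16 h cell attachment; activity normalized between buffer-only basal and Salinomycin (10uM) inhibitor controls.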
CHX counter: counter-screen hit for Shiga toxin inhibitors, cycloheximide; cell reporter, cycloheximide protein synthesis inhibition counterscreen; max response, %; 300,000 compounds, 12% hits; AID 2314; in the data active = max response mostly above about 13%, no sharp cut-off; inactive = mostly below about 14%; note: read at 38.3 µM for the half of the compounds with a filed dose
Pf growth 48h: P. falciparum growth inhibition at 48 hours (one generation); P. falciparum luciferase growth in erythrocytes, 48 h; Potency, µM (doses to about 28.7 µM), most hits filed as inhibitors; 310,000 compounds, 5.9% hits; AID 504832
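Luminescence readout; reporter = integrated firefly luciferase in P. falciparum. RBC culture at 2% hematocrit, 0.1% parasitemia final, 37 C/5% CO2; decreased signal taken as growth inhibition.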
Pf growth 96h: P. falciparum growth inhibition at 96 hour, primary screen for plastid delayed-death inhibitors; Potency, µM (series often up to 28.7 µM), most hits filed as inhibitors; P. falciparum luciferase reporter growth, 96 h; 320,000 compounds, 6.9% hits
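P. falciparum expressing integrated firefly luciferase, in erythrocytes at 2% hematocrit, 0.05% parasitemia, incubated with compounds 96 h at 37 C, 5% CO2. Growth inhibition read as loss of luminescence; two-generation exposure targets delayed-death apicoplast inhibitors.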
Numbers stand for hits; n = inactive; u = inconclusive; x = no result given; [ ] = remark or other dose. A selection: hits, their analogues and other compounds. The true share with any hit is near 20%. Unless noted, calls come from the whole dose curve; as a rule, active = well fitted inhibition curve with a large enough effect; inconclusive = small, poorly fitted or top-dose-only effect, or another doubt; inactive = no such curve, though single readings can be large or run the other way.

SMILES | Shiga toxin inh | HCMV antiviral | CHX counter | Pf growth 48h | Pf growth 96h
CC(C)Oc1ccc(CNC(=O)CCCN2C(=O)c3cccnc3Oc3ccc(Cl)cc32)cc1 | x | n | x | x | x
COc1ccc(-n2nc(C(=O)NCC(=O)NC(C)C)c3ccccc3c2=O)cc1OC | n | n | n | x | n
Cc1cc(OC(C)C(=O)NNC(=O)Nc2ccc(F)cc2F)cc(C)c1Cl (stereo not drawn) | n | n | n | n | n
O=C(CCCOc1ccccc1)Nc1nccs1 | n | n | n | u | u
CCN(CC)CCOc1ccccc1C(=O)CCc1ccccc1 | x | n | x | n | u
O=C(Nc1nc2ccc(Cl)cc2s1)C1CCCO1 (stereo not drawn) | 106 | n | 43 | x | n
CN(C)/C=N/c1c(C#N)cnn1-c1ccccc1 | n | n | n | x | x
Cc1onc(-c2ccc(Cl)cc2)c1-c1ccnn1S(=O)(=O)c1cccc(C(F)(F)F)c1 | n | n | n | 1.7µM | 3.3µM
Cn1nnnc1Sc1ncnc2scc(-c3ccccc3C(F)(F)F)c12 | x | -83 | x | 13µM | 7.4µM
O=C(Nc1ccc(F)cc1F)c1ccc2nc(N3CCOCC3)sc2c1 | 49 | n | 18 | n | 12µM
CO/N=C/NC(=O)C1=NOC(CNc2ncc(C(F)(F)F)cc2Cl)C1 (stereo not drawn) | n | n | n | n | n
CCc1cccc(NC(=O)Cn2ccn3nc(-c4ccc(OC)c(OC)c4)cc3c2=O)c1 | x | n | x | x | x
C=CCn1c(-c2cccc(OC)c2OC)n[nH]c1=S | n | -70 | n | n | n[1.15 µM]
COc1ccc2cc(S(=O)(=O)c3ccccc3F)c(=O)oc2c1 | x | n | x | x | x
O=C(NCCc1ccccn1)c1cc2ccccc2o1 | 84 | n | 49 | n | n
CC(C)CNc1ncnc2c1ncn2[C@H]1CN(CCN2CCOCC2)C[C@@H](CO)O1 | x | n | x | x | x
Oc1ccc(/C=N/N2CCN(c3ccccn3)CC2)cc1 | 101.3 | u | 27.2 | n | n
C#CC[N+](C)(C)CCCCCCCCCCCC | n | -98 | n | 1.5µM | 0.37µM
Cc1ccc(-n2c(=O)c3ccc(C(=O)NCc4ccccc4Cl)cc3n(Cc3ccccc3F)c2=O)cc1 | x | n | x | x | x
O=C(CCCCn1c(=O)c2ccccc2n(CC(=O)Nc2ccc(F)cc2)c1=O)NCc1ccco1 | n | n | n | 12µM | u
CS(=O)(=O)c1ccc2nc(NC(=O)c3cc([N+](=O)[O-])cc([N+](=O)[O-])c3)sc2c1 | x | n | n | n | n
Cc1ccccc1C(=O)NC(CC(C)C)C(=O)NCC(C)(C)N1CCOCC1 (stereo not drawn) | x | n | x | x | x
O=Cc1cc(N=Nc2ccccc2Cl)ccc1O | n | n | 33.7 | u | n[5.75 µM]
CCOc1ccccc1/C=C/c1cc(C(=O)O)c2ccccc2n1 | n | n | n | n | n
COc1ccccc1CNS(=O)(=O)c1c(C(=O)N2CCCCCC2)c(C)n(C)c1C | n | n | n | n | u
SMILES | Shiga toxin inh | HCMV antiviral | CHX counter | Pf growth 48h | Pf growth 96h
CN(C(=O)Nc1cn(C)c(=O)c2ccccc12)c1ccccc1 | x | n | x | x | x
Cc1cccc(-c2nc(Cn3c(SCc4cc(C)ccc4C)nc4ccncc43)c(C)o2)c1 | x | n | x | x | x
COc1ccc2cc(-c3[nH]ncc3CN3CCCN(c4ccccc4)CC3)ccc2c1 | n | n | 16 | n | u
O=C(CSc1nnc2ccc(-c3cccnc3)nn12)Nc1ccc(F)cc1 | x | n | x | n | u
O=C(COc1ccc2ccccc2c1)Nc1ccc(S(=O)(=O)N2CCCCCC2)cc1 | n | n | n | 11.7µM | u
O=S(=O)(NCc1cccnc1)c1ccc2ccccc2c1 | n | -63.3 | n | n | n
COc1ccccc1-c1oc2ccccc2c1C#CC1(O)CCCCC1 | x | n | x | x | x
CCCc1nc(SCc2ccccn2)c2c(=O)n(C)c(=O)n(C)c2n1 | n | u | n | x | n
Cc1cc(Cl)c2oc(C(=O)N(C)CCCCN3CCOCC3)c(C)c2c1 | n | n | n | n | u
Oc1ccc(/C=C/c2cc(O)cc(O)c2)cc1 | 20.3 | n | 25.6 | n | n
N#CCC(=N)N1CCN(c2ccccc2)CC1 | 53.0 | n | n | u | u
COc1ccc(NC(=O)COC(=O)c2ccc3ccccc3n2)cc1 | x | n | x | n | n
O=C(Nc1ccc(Nc2ccccc2)cc1)c1ccc(Br)cc1 | n | n | n | n | n
CCCn1c(=S)[nH]c2cc(C(=O)N3CCN(C(=O)OCC)CC3)ccc2c1=O | n | n | n | n | u
CCCCCCCOc1ccc(-c2ccc(C#N)cn2)cc1 | n | n | n | n | 6.6µM
Cc1cccc(Nc2nnc(SCC3CCCCO3)s2)c1 (stereo not drawn) | 49 | n | 36 | n | u
CC1CCCC(C)N1CC(O)COC1CCC(C(C)(C)C)CC1 (stereo not drawn) | n | n | n | 10µM | n
O=C(O)c1cc2ccccc2c(N=Nc2cccnc2)c1O | n | x | n | n | 2.9µM
Cc1cccn2cc(CCNC(=O)c3cccs3)nc12 | n | n | 18.5 | n | n
COc1ccc(CN(C(=O)c2cc3ccccc3oc2=O)C2CCS(=O)(=O)C2)cc1OC (stereo not drawn) | 98 | n | 45 | n | n
Cc1nn(CC(=O)NCc2cccc(Br)c2)c(=O)c2c1sc1ccccc12 | x | n | x | x | x
CSc1nc(O)c(/C=C2\C=Nc3ccccc32)[nH]1 | 140.2 | n | 62.3 | n | n
O=C(Nc1cccc2ncccc12)c1ccc(Cl)cc1 | n | n | n | u | 6.6µM
CC(C)(C)c1ccc(Oc2nc3ccccn3c(=O)c2/C=C(\C#N)c2nc3ccccc3[nH]2)cc1 | x | n | x | x | x
CC(CN(C)C)CN1c2ccccc2Sc2ccc(C(F)(F)F)cc21 (stereo not drawn) | x | x | x | 15µM | u
CC(=O)N1N=C(c2cccc([N+](=O)[O-])c2)OC1c1ccccc1Cl (stereo not drawn) | n | n | n | n | n
Cn1c2ccccc2c(=O)c2c(=O)n(-c3ccc(F)cc3)c(-c3cccs3)nc21 | n | n | n | u | 5.22µM
CC(c1ccccc1)n1c(-c2cccs2)nc2c(c(=O)c3ccccc3n2C)c1=O (stereo not drawn) | n | n | n | 9.28µM | n
Nc1c(C(=O)Nc2ccc3c(c2)OCCO3)nnn1Cc1cccc(F)c1 | x | n | x | n | n
COc1cccc(C2=NN(S(C)(=O)=O)C(c3cccs3)C2)c1 (stereo not drawn) | 40 | n | 35 | n | u
